We go through 38 compounds from PubChem BioAssay AID1508622 (National Center for Advancing Translational Sciences (NCATS), 2021).

Each structure is given as a SMILES string. Active and inactive are the calls of the source. A call without a number means that no potency is given here. Calls come from the whole dose curve; as a rule, active = well fitted activation curve with a large enough effect; inconclusive = small, poorly fitted or top-dose-only effect; inactive = no such curve, though single readings can be large or run the other way.
Potency is the fitted concentration of half-maximal effect.

A short description of the test: Confirmatory qHTS for Identification of Small Molecule Activators of Huntingtin-Antisense Promoter Activity. To be noted: HEK293 HTT-AS promoter firefly luciferase reporter, 24 h; series mostly up to 57.5 µM. The method, boiled down: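 HEK293 luciferase reporter cells, 2,500/well, cultured 24 h, then exposed to compounds at up to 57.5 uM final for 24 h at 37C. Firefly luciferase luminescence read; normalized to vehicle (0%) and zero RLU (-100%).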
In the case of `CCc1ccc(CNC(=O)c2cc3cc(S(=O)(=O)N4CCCCC4)ccc3n2C)cc1`, the Potency result was “inactive”.
As for `O=S(=O)(Nc1ccc(OC(F)(F)F)cc1)c1ccc(N2CCCCS2(=O)=O)cc1`, the entry is “inactive”.
As for `COc1ccc(Nc2nc(-c3ccc(C)cc3)nc3ccccc23)c(OC)c1`, the entry is “inactive”.
In the case of `CC1CCCCN1C(=O)CSc1nc2ccccc2nc1Cc1ccc(Cl)cc1` (stereo not drawn) it was “inactive”.
For the compound `COc1cccc(C(=O)NC(c2ccc(Cl)cc2)c2cc(Cl)c3cccnc3c2O)c1` (stereo not drawn), the Potency result was “inactive”.
With `CCOc1ccc(CCNC(=O)c2sc3ncccc3c2-n2c(C)ccc2C)cc1`, the Potency result was “inactive”.
As for `CN1CCCC(n2nc(Cc3ccc(Cl)cc3)c3ccccc3c2=O)CC1` (stereo not drawn), the entry is “inactive”; as for `Cc1ccccc1Nc1sc(C(=O)c2ccc(F)cc2)c(N)c1C(=O)NCCc1ccccc1`, “inactive”; as for `O=C1CCCc2cc(S(=O)(=O)NCC3CCC(C(=O)Nc4ccccc4F)CC3)ccc2N1` (stereo not drawn), “inactive”.
With `O=S(=O)(NCCc1csc2nc(-c3ccccc3)nn12)c1ccc(Oc2ccccc2)cc1`, the Potency entry was “inactive”.
As for `CCCCN(C)C(=O)C1CCC(CNS(=O)(=O)c2ccc(Cl)cc2)CC1` (stereo not drawn), the entry is “inactive”; as for `CC1=C(C(=O)OC2CCCC2)C(c2ccccc2Cl)CC(=O)N1` (stereo not drawn), “inactive”; as for `COc1cc(CNC(=O)c2ccc3nc(Cc4ccccc4)oc3c2)cc(OC)c1OC`, “inactive”.
In the case of `Cc1ccc(C)c(N2CCN(C(=O)c3nn(C)c4c3CS(=O)(=O)c3ccccc3-4)CC2)c1` it was “inactive”; in that of `CCN1C(=O)c2ccccc2Sc2ccc(NC(=O)Nc3ccc(Br)c(C)c3)cc21`, “inactive”.
In the case of `CCOc1ccc(C(=O)NCC(c2ccc3c(c2)OCO3)N2CCN(c3ccccc3F)CC2)cc1` (stereo not drawn) it was “inactive”; in that of `NC(=O)Nc1cc(-c2ccc(CN3CCOCC3)cc2)sc1C(N)=O`, 23900 nM (active); in that of `COc1ccccc1NC(=O)CSc1nnc(NC(=O)Nc2ccc(C)cc2)s1`, “inactive”.
On to `Cc1ccc(Nc2cc(C)nc(-n3nc(C)cc3C)n2)cc1`, for which the Potency entry was “inactive”.
In the case of `CCOc1ccc(C(=O)Nc2ccc3c(c2)CCCN3S(=O)(=O)c2ccc(C)cc2)cc1` it was “inactive”.
In the case of `CC(=O)N1CCCc2cc(S(=O)(=O)N3CCCC(C(=O)N4CCN(c5ccccc5)CC4)C3)ccc21` (stereo not drawn) it was “inactive”.
As for `Cc1ccc(-c2cn3nc(N4CCCC(C(=O)Nc5ccc(F)cc5)C4)sc3n2)cc1` (stereo not drawn), the Potency entry is “inactive”.
As for `Cc1ccc(CN2CCCn3nc(C(=O)NCc4cc(C)ccc4C)cc3C2=O)cc1`, the entry is “inactive”.
In the case of `COc1ccccc1C(=O)Nc1nc2n(n1)C(c1ccc(F)cc1)C=C(c1ccc(Cl)cc1)N2` (stereo not drawn) it was “inactive”.
In the case of `O=C(c1cccs1)N(Cc1cccnc1)c1nc2ccc(F)cc2s1` it was “inactive”; in that of `CC(=O)Nc1cccc(NC(=O)Cc2csc(COc3cccc(C)c3)n2)c1`, “inactive”.
On to `COc1cc(Br)c(C2CC(=O)Nc3cc4c(cc32)OCCO4)cc1OC` (stereo not drawn), for which the Potency entry is “inactive”.
As for `Cc1cccc(-c2nc3scc(CCNS(=O)(=O)c4ccc(Oc5ccccc5)cc4)n3n2)c1`, the entry is “inactive”.
As for `CC(C)Oc1ccc(C(=O)N(Cc2ccco2)c2ccccn2)cc1`, the figure is 2690 nM (active).
Turning to `CCCOCc1cc(CN2CCN(c3cccc(Cl)c3)CC2)c(O)c2ncccc12`, the Potency entry is “inactive”.
In the case of `O=C(NCc1ccc(F)cc1)c1ccc(CS(=O)(=O)c2ccc(Cl)cc2)o1` it was “inactive”.
In the case of `COc1ccc(NC(=O)C(=O)c2cc(C)n(-c3ccc(C)cc3)c2C)cc1Cl` it was “inactive”.
In the case of `COc1ccc2nc(N3CCN(C(=O)CS(=O)(=O)c4ccc(C)cc4)CC3)sc2c1`, the Potency result was “inactive”.
In the case of `CCOc1ccccc1CNC(=O)c1ccc(NC(=O)N2CCSc3ncccc32)cc1` it was “inactive”; in that of `Cc1ccc(S(=O)(=O)Nc2cccc(-c3ccc(N4CCCCC4)nn3)c2)s1`, 1510 nM (active).
Consider `COc1ccc(-c2noc(CSc3nnc(-c4ccccc4)n3-c3ccc(F)cc3)n2)c(OC)c1`, for which the Potency entry is “inactive”.
In the case of `Cc1cccc(N2CCN(C(=O)C3CCCN(S(=O)(=O)c4ccc5c(c4)oc(=O)n5C)C3)CC2)c1C` (stereo not drawn) it was “inactive”.
In the case of `Cc1nc(-c2ccc(F)cc2)sc1CCNC(=O)c1ccc(C(C)(C)C)cc1` it was “inactive”.
